The list is not random: actives were taken first. Their share in the collection is about 0.67%.
Rango release inh: inhibition of RanGTP-driven Rango-importin beta dissociation | Potency, µM (doses to about 46.1 µM), for inactives: at the highest dose activity change, negative = inhibition | 340,000 compounds, 0.071% hits | Biochemical FRET Rango-importin beta, RanGTP-induced dissociation | O95149+P62826; note: % of control where 0% means no effect; nearly all actives have a fitted effect of over 45% in size
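FRET read at 45 min, room temperature: inhibitors block the CFP/YFP signal rise when RanGTP (0.6 uM Ran, 2 mM GTP, 0.2 uM RCC1) frees Rango (0.1 uM) from importin beta (0.25 uM). Pre-read after 5 min compound exposure flags interference.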
gsp antag: gsp mutant antagonism | gsp-mutant cells, cAMP HTRF, 30 min | Potency, µM (doses to about 76.9 µM), for the others: top-dose activity change, negative = inhibition, actives largely listed as inhibitors | 340,000 compounds, 0.4% hits; calls by dose curve; cell line not stated here;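 note: intracellular cAMP measured with PDE inhibitor Ro 20-1724 present during compound exposure; % is set by controls: 0 for no effect and ±100 for the full control effect; nearly all actives have a fitted effect of over 65% in size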
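Cells, 2000/well, grown 16–24 h in DMEM 10% FBS with 0.5 mg/ml G418, then compounds plus […] (300 uM addition stock), 30 min at 37C. cAMP read by HTRF (cAMP-d2 and anti-cAMP antibody-K in lysis buffer) after 30 min RT.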
gsp ag: gsp mutant agonism. gsp mutant cells, cAMP HTRF, 30 min. Potency, µM (titrated, usually from 76.9 µM), without a hit: top-dose activation (cAMP increase), actives largely listed as activators. 340,000 compounds, 0.13% hits. AID 624287; active = well fitted activation curve with a large enough effect; inconclusive = small, poorly fitted or top-dose-only effect, or another doubt; inactive = no such curve, though single readings can be large or run the other way; cell line not stated here;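 note: phosphodiesterase inhibitor Ro 20-1724 added with compounds to block cAMP breakdown; nearly all actives have a fitted effect of over 60% in size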
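Cells in DMEM/10% FBS with G418 were pretreated with compounds in DMSO plus […] (300 uM stock) for 30 min at 37C. cAMP was measured by HTRF (cAMP-d2 plus anti-cAMP antibody-K) after 30 min at room temperature.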
S-ASM inh: human S-ASM enzyme inhibition; placental ASM, HMU-PC fluorogenic substrate, 60 min; Potency, µM (series often up to 57.5 µM), for the others: at the top dose activity change, negative = inhibition, hits mostly inhibitors; 340,000 compounds, 0.006% hits; active = well fitted inhibition curve with a large enough effect; inconclusive = small, poorly fitted or top-dose-only effect; inactive = no such curve, though single readings can be large or run the other way
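Human placenta-derived ASM preincubated with compound 10 min at room temperature, then reacted with 9 uM (final) fluorogenic HMU-PC substrate for 60 min at 37 C. Stop solution raises pH to 10; fluorescence read at Ex 386/Em 447 nm.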
Rango complex inh: inhibitors of Rango-importin beta complex formation. Potency, µM (series often up to 92.2 µM), for inactives: at the top dose inhibition of complex formation. AID 540263. 340,000 compounds, 0.031% hits. Q14974. Rango CFP/YFP FRET sensor + importin beta, 45 min;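 note: 0% = DMSO wells and 100% = buffer wells lacking importin beta; nearly all actives have a fitted effect of over 15% in size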
Target sequence (Q14974 whole entry, looked up): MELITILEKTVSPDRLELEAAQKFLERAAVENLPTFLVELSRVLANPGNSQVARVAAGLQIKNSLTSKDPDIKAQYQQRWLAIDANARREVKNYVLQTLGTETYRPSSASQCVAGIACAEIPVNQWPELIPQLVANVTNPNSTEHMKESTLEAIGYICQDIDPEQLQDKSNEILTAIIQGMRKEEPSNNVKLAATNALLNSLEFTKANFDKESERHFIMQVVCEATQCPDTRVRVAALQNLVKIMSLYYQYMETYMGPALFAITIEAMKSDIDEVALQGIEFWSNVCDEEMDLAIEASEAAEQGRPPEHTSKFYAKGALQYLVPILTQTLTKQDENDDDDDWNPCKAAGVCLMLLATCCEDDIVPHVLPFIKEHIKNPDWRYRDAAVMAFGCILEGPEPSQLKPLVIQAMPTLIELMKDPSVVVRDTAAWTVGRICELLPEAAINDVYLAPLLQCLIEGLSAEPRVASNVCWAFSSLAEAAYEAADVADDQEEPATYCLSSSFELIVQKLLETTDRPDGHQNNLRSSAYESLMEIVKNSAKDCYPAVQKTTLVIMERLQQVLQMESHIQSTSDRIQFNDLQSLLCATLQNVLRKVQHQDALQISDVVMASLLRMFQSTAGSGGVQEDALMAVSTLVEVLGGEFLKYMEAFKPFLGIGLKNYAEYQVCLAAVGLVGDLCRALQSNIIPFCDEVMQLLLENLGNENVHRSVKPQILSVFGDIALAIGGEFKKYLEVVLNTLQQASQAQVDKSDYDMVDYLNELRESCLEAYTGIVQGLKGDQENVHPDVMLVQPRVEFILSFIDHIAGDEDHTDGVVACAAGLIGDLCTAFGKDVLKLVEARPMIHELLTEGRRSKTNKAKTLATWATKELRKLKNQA
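Inhibition scored from the CFP 486 nm/YFP 530 nm FRET ratio 45 min after adding 0.125 microM importin beta to 50 nM Rango biosensor preincubated 5 min with compound (room temperature, PBS with DTT, Tween-20, BSA). No-importin wells as positive control.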
* marks the source's active call; other numbers are inactive results; [ ] = another dose, or the depositor's remark. Unless noted, calls come from the whole dose curve. Potency is the fitted concentration of half-maximal effect.

`CN(C)c1ccc(/C=C/c2ccc3ccccc3[n+]2C)cc1` gave Rango release inh 1%, gsp antag inconclusive, gsp ag 12%, S-ASM inh -22% and Rango complex inh 1%.
Screening Cc1cc(=O)[nH]c(SCC(=O)Nc2cccc(S(=O)(=O)N3CCOCC3)c2)n1 returned Rango release inh 9%, gsp antag 14%, gsp ag 16µM*, S-ASM inh 1% and Rango complex inh 2%.
CCCCNc1c(-c2ccc(OC)c(SC(C)CC)c2)nc2cc(C)ccn12 (stereo not drawn) was read as Rango release inh -25%, gsp antag 40µM*, gsp ag inconclusive, S-ASM inh 92% and Rango complex inh inconclusive.
`Cc1cc(N2C(=O)C(O)=C(C(=O)c3cc4ccccc4o3)C2c2cccc(Br)c2)no1` (stereo not drawn) gave Rango release inh inconclusive, gsp antag 2%, gsp ag 6.3µM*, S-ASM inh 23% and Rango complex inh inconclusive.
`O=C(CN1C(=O)CC(c2ccco2)Sc2ccccc21)NC1CCCCC1` (stereo not drawn) gave Rango release inh -14%, gsp antag 50µM*, gsp ag 8%, S-ASM inh -2% and Rango complex inh 0%.
`O=C(CCCN1C(=O)/C(=C/c2cccs2)SC1=S)Nc1cccc(O)c1` gave Rango release inh -12%, gsp antag 45µM*, gsp ag -14%, S-ASM inh -24% and Rango complex inh 5%.
`CCc1ccc(N2CC(C(=O)Nc3cccc(S(=O)(=O)N4CCCC4)c3)CC2=O)cc1` (stereo not drawn) gave Rango release inh 1%, gsp antag inconclusive, gsp ag 14% and Rango complex inh 4%.
O=C(c1ccccc1)N1CCOC(O)(c2ccccc2)C1c1ccccc1 (stereo not drawn) was read as Rango release inh 15%, gsp antag -4%, gsp ag -43%, S-ASM inh -4% and Rango complex inh 2%.
`CC(=O)c1nnn(-c2c(F)cccc2F)c1C` gave Rango release inh -16%, gsp antag 13%, gsp ag inconclusive, S-ASM inh 3% and Rango complex inh -2%.
Screening Fc1ccc(NC(=S)NNc2ncc(C(F)(F)F)cc2Cl)c(F)c1 returned Rango release inh 4%, gsp antag -21%, gsp ag 4%[15.4 µM], S-ASM inh -2% and Rango complex inh 1%.
Screening COc1ccccc1OCCCCCc1c(C)n[nH]c1C returned Rango release inh -7%, gsp antag 35µM*, gsp ag -13%, S-ASM inh 1% and Rango complex inh 0%.
c1ccc(OCCn2c(-c3ccco3)nc3ccccc32)cc1 was read as Rango release inh -31%, gsp antag -18%, gsp ag 3%, S-ASM inh -2% and Rango complex inh inconclusive.
`Cc1ccc(NC(=O)C2CCN(S(=O)(=O)c3ccc4c(c3)NC(=O)C(C)S4)CC2)cc1Cl` (stereo not drawn) gave Rango release inh -5%, gsp antag inconclusive, gsp ag -11%, S-ASM inh 0% and Rango complex inh 0%.
Screening O=C(COc1cccc(C(F)(F)F)c1)NNC(=O)c1ccc(=O)[nH]c1 returned Rango release inh 13%, gsp antag 8%, gsp ag -39%, S-ASM inh 1% and Rango complex inh -3%.
`O=c1[nH]c(=O)n(Cc2ccccc2)c2c1C(C(F)(F)F)(C(F)(F)F)N=C(c1ccco1)N2` gave Rango release inh -8%, gsp antag 35µM*, gsp ag -5%, S-ASM inh 1% and Rango complex inh -2%.
Screening [N-]=C=C1C(=S)NC(=O)[C@H]([n+]2ccccc2)[C@H]1c1ccc(Cl)cc1 returned Rango release inh inconclusive, gsp antag 5%, gsp ag 20µM*, S-ASM inh 1% and Rango complex inh -2%.
COc1ccccc1CC1S/C(=N/N=C/c2ccco2)NC1=O (stereo not drawn) was read as Rango release inh -10%, gsp antag 28µM*, gsp ag -28%, S-ASM inh -1% and Rango complex inh 2%.
`O=C(O)c1cc(-c2ccccc2)nc(-c2ccccc2)c1` gave Rango release inh -14%, gsp antag 32µM*, gsp ag -36%, S-ASM inh 19% and Rango complex inh inconclusive.
C[C@]12c3[nH]c4cc(-c5ccco5)ccc4c3CCN1C(=O)[C@@H](CC(=O)NCc1ccco1)C[C@@H]2C(=O)N1CCCCC1 was read as Rango release inh 14%, gsp antag -33%, S-ASM inh inconclusive and Rango complex inh -5%.
Cc1cc(C)c(C(=O)N2CCC(N3CCC(C(=O)NC(C)C)CC3)CC2)o1 was read as Rango release inh -1%, gsp antag 10%, gsp ag 4%[15.4 µM] and Rango complex inh 0%.
For CCOC(=O)C1=C(N)Oc2c(c(=O)[nH]c3ccccc23)C1c1ccccc1 (stereo not drawn) the results were Rango release inh 2%, gsp antag -2%, gsp ag -34%, S-ASM inh 4% and Rango complex inh 2%.
C/C(=N\NC(=O)c1ccc(-c2ccccc2)cc1)C1C(=O)c2ccccc2C1=O was read as Rango release inh 0%, gsp antag 28µM*, gsp ag 3%, S-ASM inh -22% and Rango complex inh 4%.
For CC(=O)Nc1ccc(S(=O)(=O)NCC(=O)OCC(=O)N2CC(C)OC(C)C2)cc1 (stereo not drawn) the results were Rango release inh 5%, gsp antag 9%, gsp ag -44%, S-ASM inh 0% and Rango complex inh -4%.
CCc1nn(-c2ccccc2)c2c1-c1cc(OC)c(OC)cc1C1(N2)C(=O)Nc2ccccc21 (stereo not drawn) was read as Rango release inh 16µM*, gsp antag 10%, gsp ag 12%, S-ASM inh 37% and Rango complex inh inconclusive.
O=[N+]([O-])CC(=Nc1ccc(Cl)cc1)N/N=C\c1oc(O)c2ccccc12 was read as Rango release inh 8%, gsp antag -7%, gsp ag -7%[15.4 µM], S-ASM inh -1% and Rango complex inh inconclusive.
Screening CC(C)(C)OC(=O)NCCCC[C@@H](C(=O)NCCCCCCCCCCC(=O)N1CCN(C(=O)OC(C)(C)C)CC1)n1cc(CCO)nn1 returned Rango release inh -2%, gsp antag inconclusive, S-ASM inh 10% and Rango complex inh -4%.
COC(=O)CCN(C)CCC(=O)OC was read as Rango release inh 24%, gsp antag 50µM*, gsp ag 7%, S-ASM inh 1% and Rango complex inh -2%.
Screening Cc1cc(OCC(=O)NCCc2ccc(Cl)cc2)c2c(C)cc(=O)oc2c1 returned Rango release inh 2%, gsp antag 1%, gsp ag 26%, S-ASM inh 0% and Rango complex inh -1%.

Bioassay records (PubChem)
